SARS PLP yeast – SARS-CoV PLP inhibition in yeast; S. cerevisiae expressing SARS-CoV PLpro, growth rescue; Potency, µM (titrated, usually from 32.9 µM), without a hit: top-dose activity, positive = growth rescue, actives largely listed as activators; hit rate 0.19% among 330,000; AID 485353; note: potency is the fitted concentration of half-maximal effect; 0% is about no effect; nearly all actives have a fitted effect of over 55% in size
Pf growth 96h – P. falciparum growth inhibition at 96 hours; P. falciparum luciferase reporter growth, 96 h; Potency, µM (highest dose often 28.7 µM), for the others: top-dose activity change, negative = inhibition, actives largely listed as inhibitors; hit rate 6.9% among 320,000; AID 504834; active = well fitted inhibition curve with a large enough effect; inconclusive = small, poorly fitted or top-dose-only effect, or another doubt; inactive = no such curve, though single readings can be large or run the other way; note: potency is the fitted concentration of half-maximal effect; % is set by controls: 0 for no effect and ±100 for the full control effect
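Parasite growth measured via integrated firefly luciferase reporter in P. falciparum. Infected erythrocytes at 2% hematocrit, 0.05% parasitemia final were treated 96 hours at 37 C under 5% CO2, and luminescence was read.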
Shiga inhibitor – Shiga toxin inhibition; Vero cells, Shiga toxin protein synthesis inhibition reporter; inhibition, % at 38.7 µM; hit rate 9.2% among 290,000; AID 2315; in the data active = inhibition mostly above about 28%, no sharp cut-off; inactive = mostly below about 43%; note: 0% is about no effect
Pf growth 48h – inhibits P. falciparum growth in the first generation, 48 h; hit rate 5.9% among 310,000; Potency, µM (highest dose often 28.7 µM), for the others: at the highest dose activity change, negative = inhibition, usual class: inhibitors; AID 504832; P. falciparum luciferase growth in erythrocytes, 48 h; active = well fitted inhibition curve with a large enough effect; inconclusive = small, poorly fitted or top-dose-only effect, or another doubt; inactive = no such curve, though single readings can be large or run the other way; note: potency is the fitted concentration of half-maximal effect; % is set by controls: 0 for no effect and ±100 for the full control effect
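Parasite viability was followed by luminescence of a genomically integrated firefly luciferase. Cultures held 0.1% parasitemia at 2% hematocrit (final), incubated under 5% CO2 at 37 C.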
Cycloheximide cs – affects cycloheximide protein synthesis inhibition readout, counter-screen | max response, % | hit rate 12% among 300,000 | cell reporter, cycloheximide protein synthesis inhibition counterscreen; in the data active = max response mostly above about 13%, no sharp cut-off; inactive = mostly below about 14%; note: read at 38.3 µM for the half of the compounds with a filed dose; 0% is about no effect
NS1 function inh – influenza NS1 inhibition | Potency, µM (titrated, usually from 46.1 µM), for the others: at the highest dose activity, positive = more growth | hit rate 0.4% among 270,000 | AID 2326; note: potency is the fitted concentration of half-maximal effect; actives are rising curves; nearly all actives have a fitted effect of over 50% in size
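In this qHTS, NS1 from influenza A is expressed in budding yeast, where it slows growth. Cells are switched from glucose to 2% galactose medium (pH 6.0, -URA), treated with compound, and growth recovery is read at OD600.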
Active calls of the source: *; ? = inconclusive; . = no result shown; [ ] = remark or other dose. This is a sample that favours compounds with a hit; in the whole collection about 21% have one here. Unless noted, calls come from the whole dose curve.

SMILES | SARS PLP yeast | Pf growth 96h | Shiga inhibitor | Pf growth 48h | Cycloheximide cs | NS1 function inh
COc1ccc(CN2CCNC(=O)C2CC(=O)NCc2cc(C)n(C)n2)c(F)c1 (stereo not drawn) | ? | ? | -9 | -6% | -5 | 0%
COC(=O)[C@]1(CC(C)C)N[C@H](c2ccc(-c3ccc4c(c3)OCO4)cc2)[C@@H]2C(=O)N(C)C(=O)[C@@H]21 | 2% | 13µM* | . | ? | . | .
COc1ccc(C(=O)COc2cccc(NC(=O)c3ccco3)c2)cc1 | -38% | -49% | 10 | ? | 12* | -13%[9.22 µM]
COc1ccc(C2SCC(=O)N2c2ccc(F)cc2)cc1 (stereo not drawn) | 2% | 2.6µM* | -7 | 13% | -2 | 2%
Cc1cc(Br)ccc1NC(=O)CCSc1ccccc1 | -14% | 34% | 48* | 8% | 16* | -11%
COc1ccc(CCNC(=O)c2cccc(NC(=O)CC3SC(N4CCCCC4)=NC3=O)c2)cc1OC (stereo not drawn) | ? | ? | -5 | 12µM* | -1 | 3%
COc1ccc(NC(=O)CC23CC4CC(CC(Br)(C4)C2)C3)c(OC)c1 | -1% | 19% | 15 | 21% | 10 | -1%
C=CCC1(CC=C)CCCN1C(=O)CC1C(=O)NCCN1Cc1ccc(OC)c(OC)c1 (stereo not drawn) | 0% | -22% | -15 | -9% | -2 | -1%
Cc1cccc(NC(=O)c2cnc3sccn3c2=O)c1 | -1% | 412% | 77* | 160% | 56* | -32%
COc1cc(OC)cc(C(=O)NNC(=O)CCC(=O)c2cccs2)c1 | -5% | -8% | 14 | 4% | -2 | -3%
Cc1cccc(NC(=O)c2oc3ccc(S(=O)(=O)N4CCOCC4)cc3c2C)c1C | -6% | -23% | -1 | 4.7µM* | -2 | ?
COc1ccc(C2CCCN2C(=S)Nc2cccc(Cl)c2C)cc1OC (stereo not drawn) | 6% | 19% | -10 | ? | 2 | .
Cc1cc2nn(-c3ccc(F)cc3)nc2cc1N | 3% | ? | . | -35% | 58* | ?
Cc1nn(Cc2ccccc2)c(N)c1C#N | -2% | 12µM* | -8 | 15% | -4 | -6%
CC1(C)CC(=O)c2c(nn(-c3ccccc3)c2-c2ccncc2)C1 | 2% | -13% | -7 | -24% | -4 | -4%
CCOc1ccc2nc(NC(=O)C3CCCN(S(=O)(=O)c4cccc5nonc45)C3)sc2c1 (stereo not drawn) | -1% | ? | -15 | . | -6 | 10%
Cc1ccc(S(=O)(=O)/C=C/c2ccccc2)cc1 | -51% | 144% | -14 | 8% | -3 | -9%
CCC(=O)NC(NC(=S)Nc1ccc(S(N)(=O)=O)cc1)C(Cl)(Cl)Cl (stereo not drawn) | -3% | 2.1µM* | -3 | -6% | -1 | 21%
COCCNC(=O)c1cc(-c2ccc3c(c2)OCO3)on1 | ? | -8% | 98* | 418% | 29* | -5%
COc1ccc(Cl)cc1N1C(=O)CN(Cc2cc(OC)c(OC)c(OC)c2)C1=S | 0% | 37% | -12 | 3.3µM* | -3 | -13%
Cc1ccc(S(=O)(=O)N2Cc3ccccc3CC2C(=O)Nc2cc(C)on2)cc1 (stereo not drawn) | -2% | 2% | 38 | -17% | 11 | -3%
O=c1cc(CN2CCC(Cc3ccccc3)CC2)nc2sccn12 | 0% | ? | 10 | 1% | -3 | .
CCc1cc(-c2n[nH]c(C)c2-c2nc3ccccc3n2C)c(O)cc1O | 1% | 13µM* | -13 | ? | -1 | 6%
COc1cccc(C(=O)Nc2cccc(-c3ccccc3)c2)c1 | -17% | 58% | 78* | 25% | 42* | -36%
Cc1nc2ccc(NC(=O)c3cnc(Cl)c(Cl)c3)cc2s1 | -12% | 48% | 71* | 60% | 18* | -9%
O=C(c1ccccn1)N1CCCC(N2CCN(c3ccccc3)CC2)C1 (stereo not drawn) | -2% | ? | 6 | 10% | -2 | 9%
CCOC(=O)C1CCN(C(=O)/C=C/c2ccc(OC)cc2)CC1 | 3% | 154% | 71* | . | 42* | -5%
COc1ccc(OCC(=O)NNC(=O)c2ccc3c(=O)n4c(nc3c2)CCC4)cc1 | 20% | 8% | -2 | -9% | -1 | 3%
O=C(CN1C(=O)NC2(CCCC2)C1=O)NNC(=O)c1ccc(Br)cc1 | 3% | 7% | . | 9% | . | .
